This is an account of results in PubChem BioAssay AID2284123 (EPA ToxCast).

Active and inactive are the calls of the source. How the source made its calls: active means hit-call score of the fitted dose curve at least 0.9, where 1 is the maximum; inactive means score below 0.9.

As a reminder, the AC50 is the concentration giving half of the maximal activity seen.

Sequence of human PDE10A2 Phosphodiesterase, PDE10A (gene 10846) (Q9Y233 whole entry, looked up): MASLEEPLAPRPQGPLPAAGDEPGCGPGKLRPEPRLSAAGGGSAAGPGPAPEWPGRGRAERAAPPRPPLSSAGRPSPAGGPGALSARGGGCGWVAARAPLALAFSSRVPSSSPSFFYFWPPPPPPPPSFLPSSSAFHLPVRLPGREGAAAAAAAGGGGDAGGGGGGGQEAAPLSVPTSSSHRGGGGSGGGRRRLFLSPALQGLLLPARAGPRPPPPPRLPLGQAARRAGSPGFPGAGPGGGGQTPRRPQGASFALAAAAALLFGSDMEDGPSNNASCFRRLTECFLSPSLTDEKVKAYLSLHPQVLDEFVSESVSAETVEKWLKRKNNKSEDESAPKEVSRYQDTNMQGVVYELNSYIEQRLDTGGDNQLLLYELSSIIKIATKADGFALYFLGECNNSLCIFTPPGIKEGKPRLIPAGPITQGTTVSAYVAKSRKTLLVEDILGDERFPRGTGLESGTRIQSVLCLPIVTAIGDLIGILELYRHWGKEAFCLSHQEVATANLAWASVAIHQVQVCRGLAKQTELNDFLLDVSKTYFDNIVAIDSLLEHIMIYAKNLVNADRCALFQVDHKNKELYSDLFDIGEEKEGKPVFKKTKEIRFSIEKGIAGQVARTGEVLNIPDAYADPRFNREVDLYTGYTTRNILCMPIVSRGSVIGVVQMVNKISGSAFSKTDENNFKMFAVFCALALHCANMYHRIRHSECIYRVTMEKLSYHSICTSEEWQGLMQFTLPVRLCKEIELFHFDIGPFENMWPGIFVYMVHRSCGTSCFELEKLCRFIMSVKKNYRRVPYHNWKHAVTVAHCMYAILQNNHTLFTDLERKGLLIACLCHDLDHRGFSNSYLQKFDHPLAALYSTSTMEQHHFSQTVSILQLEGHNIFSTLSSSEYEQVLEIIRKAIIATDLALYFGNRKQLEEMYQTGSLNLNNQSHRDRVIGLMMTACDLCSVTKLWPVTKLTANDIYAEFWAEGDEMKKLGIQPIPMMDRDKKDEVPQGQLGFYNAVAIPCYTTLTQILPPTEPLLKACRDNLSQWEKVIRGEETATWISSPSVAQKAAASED

The target in this test is human PDE10A2 Phosphodiesterase, PDE10A (gene 10846) (UniProt Q9Y233). Kind of test: ERF_FR_ENZ_hPDE10A: Eurofins (ERF) Enzymatic LeadHunter Assay for human PDE10A2 Phosphodiesterase. How it is done:
ERF_FR_ENZ_hPDE10A is a biochemical, single-readout assay that uses extracted gene-proteins in a cell-free assay. Measurements were taken 0.33 hour after chemical dosing in a 96-well plate. See PDE10A2 Human Phosphodiesterase Enzymatic Assay, Cerep.ERF_FR_ENZ_hPDE10A is an assay component calculated from the ERF_FR_ENZ_hPDE10A assay. It is designed to measure enzyme activity using a type of enzyme reporter as detected by scintillation counting with radiometry technology.Data from the assay component ERF_FR_ENZ_hPDE10A was analyzed at the assay endpoint, ERF_FR_ENZ_hPDE10A, in the positive analysis fitting direction relative to DMSO as the negative control and baseline of activity. Using a type of enzyme reporter, loss-of-signal activity can be used to understand changes in enzymatic activity as they relate to gene PDE10A. To generalize the intended target to other relatable targets, this assay endpoint is annotated to the phosphodiesterase intended target family, where the subfamily is cyclic nucleotide signaling.
Human cells are incubated for 20 minutes at room temprature with [3H]cAMP + cAMP (0.2uM) as sunstrate and Papaverine as control inhibitor. Test Sample Requirements: Minimum for 1) Screen: 60 ul of 10 mM stock -OR- 1 mg (pre-weighed) for 10 uM final testing. 2) Dose Response: 90 ul of 10 mM stock -OR- 1 mg (pre-weighed) for a top concentration at 10 uM.
Take `O=C(/C=C/c1ccc(O)cc1)CC(=O)/C=C/c1ccc(O)cc1`: the AC50 is 295 nM (active).
